Inhibition data for 64 molecules are collected here from PubChem BioAssay AID1578 (Sanford-Burnham Center for Chemical Genomics, 2009).

“And” between values parts separate entries of the source, which are not always exact repeats. Equal entries are not always repeated. Out of some 290,000 compounds screened, about 3,000 (1%) were called active. The entries come from a sample that favours actives as a whole. Values without a mark were called inactive. Cut-off read from the data, not from the text of the source: active = inhibition mostly above about 36% (no sharp cut-off); inactive = mostly below about 34%.

The nature of the test: inhibition of NOD1-driven NF-kB reporter – cell-based, luminescence, uHTS, primary screen (AID 1578).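 Note: HEK-293T reporter cells stimulated with the NOD1 agonist gamma-tri-DAP.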 Conditions: NOD1-driven NF-kB luciferase reporter cells, at 4 µM, active compounds read high.
Regarding `CC(=O)Nc1ccc(C2=NNC(=Nc3cccc(S(=O)(=O)N(C)C)c3)SC2)cc1`, the inhibition was -32.6%.

Consider `CC(C)(C)c1nc2cc(Cl)c([N+](=O)[O-])cc2o1`, for which the inhibition was -22.4%. Then `COCC(=O)OC/C(O)=C(\C#N)c1nc2ccccc2[nH]1`, with 66.5% (active); and `CCOc1ccccc1NC(=O)CSc1nc2c(c(=O)n1C)SC(C)C2` (centres undefined), with -16.7%; and `Cc1cccc2nc(CSc3nc4[nH]ncc4c(=O)n3-c3ccccc3Cl)cc(=O)n12`, with 6.5%. For `COc1cc(/C=N/NC(=O)c2cnn3c(C)cc(-c4ccccc4)nc23)ccc1O`, the inhibition was 46.9%. Then `O=c1cc(NS(=O)(=O)c2ccccc2)nc(SCc2ccccc2Cl)[nH]1`, with -0.5%; and `c1ccc(-c2nc(-c3ccccn3)no2)cc1`, with 54.3% (active).

With `N#C/C(=N\Nc1ccc(Cl)cc1)C(=O)c1ccccc1`, the inhibition is 66.9%.

In the case of `Cc1ccc(C(C)C)c(OCCNC(=O)c2ccccc2O)c1`, the inhibition was -22.6%. In the case of `CC(C)(C)c1cc(NC(=O)Nc2ccc(Br)cc2Cl)no1`, the inhibition is -19.7%. For the molecule `CC(=O)Nc1ccc(OCc2cccc3ccccc23)cc1`, the inhibition is 29.7%.

Take `Cc1ccc2[nH]cc(C(=O)CCl)c2c1`: the inhibition was 107% (active).

`COCCN1C(=O)C(CC(=O)Nc2ccc(C(C)=O)cc2)SC1=Nc1ccccc1` (centres undefined): the inhibition was 4.5%. As to `O=C(c1ccco1)N1CCN(C(=O)c2cc3c(s2)-c2ccccc2OC3)CC1`, the inhibition was -13%.

Take `CCC(NC(=O)c1cc(COc2ccc(OC)cc2Cl)on1)c1ccncc1` (centres undefined): the inhibition was -10.3%.

Consider `COc1cc2ncnc(Nc3ccc4c(c3)OCO4)c2cc1OC`, for which the inhibition is 16.8%.

For `Cc1nn(-c2ccccc2)c2c1P(=O)(O)/C(=C1\N(C)c3ccccc3C1(C)C)C=N2`, the inhibition is -9%.

Take `COc1ccc(OC)c2c1C(=O)C(Cl)=C(Cl)C2=O`: the inhibition was 93.8% (active). Then `CC(C)c1nnc(NC(=O)c2ccc3c(c2)OCO3)s1`, with 62.9% (active); and `COc1ccc(/C=N/Nc2nnc(Cc3ccc(OC)c(OC)c3)c(=O)[nH]2)cc1OC`, with 4.2%.

With `COc1cc(/C=C2\COC/C(=C\c3ccc(O)c(OC)c3)C2=O)ccc1O`, the inhibition is 0%. On to `Cc1nnc(NC(=O)C2CCCN(S(=O)(=O)Cc3ccccc3)C2)s1` (centres undefined), for which the inhibition is -8.7%.

`Cc1cc(N2CCN(C)CC2)nc2ccc(NC(=O)CCC(=O)NCCC(C)C)cc12`: the inhibition was -10.6%. Turning to `CCN1C(=O)/C(=C/N(C(C)=O)c2ccccc2)N(c2ccccc2)C1=S`, the inhibition is 11.4%. Then `CC(C)(CO)N=Cc1c(O)[nH]c2ccccc12`, with -14.8%; and `COc1cc(NC(C)=O)ccc1-c1cc2ccccc2oc1=O`, with 34.7%. Then `CN1C(=O)C(C)(C)c2cc(S(=O)(=O)N(C)Cc3ccccc3)ccc21`, with -4.1%; and `O=C(CC1C(=O)NCCN1Cc1ccc(-c2ccccc2)cc1)NCCCn1cccn1` (centres undefined), with -27.9%.

As to `CNc1ccccc1C(C)(C)c1cc(-c2cccc(OC)c2)no1`, the inhibition is 53.1% (active).

Consider `CCCCNC(=S)N(C)/N=C/c1c(F)cccc1F`, for which the inhibition is -5.6%. Turning to `O=C(NCCOc1ccccc1)c1ccc2c(c1)OCO2`, the inhibition is 55.9% (active). To `Cc1cc(Br)ccc1NC(=S)N1CCOCC1` belongs -0.1%; to `Cc1ccc(C)c(CS(=O)(=O)c2cn(CC(=O)N3CCCCC3)c3ccccc23)c1`, -19.4%; to `C=CCNc1sc(C(=O)c2ccccc2)c(N)c1-c1nc2ccccc2s1`, -19.4%. For `CC(C)(C)c1ccc(C(=O)N2CCCN(c3ccc([N+](=O)[O-])cn3)CC2)cc1`, the inhibition is -3.4%.

`Cc1ccc2c(Cl)cc(Cl)c(OCC(=O)NC(=O)NCc3ccco3)c2n1`: the inhibition is -16.8%. To `CCc1c(C)nc2ncnn2c1NCCc1ccc(OC)cc1` belongs 53.3%; to `COc1cc(/C=N/n2c(C)nc3ccccc3c2=O)cc(OC)c1O`, -6.8%. On to `O=C(c1ccc(Cl)c(S(=O)(=O)N2CCCC2)c1)N1CCN(c2ccc(F)cc2)CC1`, for which the inhibition is 0.4%. Then `CC(C)(C)c1ccc(C(=O)Nc2ccc(CC(=O)O)cc2)o1`, with 76.3% (active); and `O=C(c1ccccc1)c1c[nH]c2ccccc12`, with -14.2%. Then `Cc1nc(-c2ccccc2)sc1C1(C)CC(c2c(Cl)cccc2Cl)=NO1` (centres undefined), with 10.1%.

As to `CCOC(=O)c1ccc(-n2c(C)ccc2C)cc1`, the inhibition is -10.6%. For the molecule `CC(=O)c1c(C)oc2c1C(=O)c1ccccc1C2=O`, the inhibition was 79.5% (active).

Regarding `COc1ccc(C2/C(=C(/O)c3ccccc3)C(=O)C(=O)N2C)cc1` (centres undefined), the inhibition was -38.6%. As for `Cc1ccc(NC(=O)c2cc(-n3cnnc3)ccc2Cl)cc1`, the inhibition is -21.5%. For the molecule `COc1ccccc1P(=O)(Cc1ccccc1[N+](=O)[O-])c1ccccc1` (centres undefined), the inhibition was -7.4%. For `COc1ccc(C(=O)O)cc1NC(=S)NC(=O)Cc1ccc(Cl)cc1`, the inhibition is -11.2%. As for `O=C1NCCc2c1[nH]c1ccccc21`, the inhibition is 10.2% and -8.1%.

On to `Cc1ccc(-c2cc3nc(-c4ccc(Br)cc4)cc(N)n3n2)cc1`, for which the inhibition is -9.8%.

Turning to `COc1ccc(N/C=C/C(=O)c2ccccc2)cc1`, the inhibition is -59%. For the molecule `COc1ccc(CCNC(=S)NC(=O)c2cccc(Cl)c2)cc1OC`, the inhibition is -2.1%. Then `N#CC(C#N)=C1C=CC=CN1/C(=C\c1ccco1)C(=O)c1ccc(Cl)cc1`, with 104% (active); and `Cc1[nH]c(C)c(S(=O)(=O)NCc2ccc(Cl)cc2)c1C(=O)N1CCCC1`, with -23.5%; and `N#Cc1c(-c2ccccc2)nc(SCc2ccc(Cl)cc2)[nH]c1=O`, with -2.4%. For the molecule `CCCn1nc([N+](=O)[O-])c(C(C#N)c2nc3ccccc3s2)c(Cl)c1=O` (centres undefined), the inhibition is 63.6%. To `O=S(=O)(c1ccc2ccccc2c1)N(CC1CO1)c1ccccc1` (centres undefined) belongs -30.1%; to `COc1ccc(C(=O)C(CN2CCOCC2)c2ccccc2)cc1` (centres undefined), 38%. As to `CCn1c2ccccc2c2cc(/C=N/NC(=O)c3ccccc3)ccc21`, the inhibition is 41.4%. For the molecule `CN(C)S(=O)(=O)c1cccc(C(=O)OCC(=O)Nc2sccc2C#N)c1`, the inhibition was 5.6%.

In the case of `COc1ccccc1N(C(=O)CCl)c1cn(C(C)=O)c2ccccc12`, the inhibition was 93% (active). To `CCOC(=O)C1=C(Cc2ccc(OC)cc2)C(=O)c2ccccc2C1=O` belongs 3.6%; to `Clc1cccc2c3c([nH]c12)CCNC3`, 0.5%.
